Molecules are shown by their SMILES. This is part of a sample that, as a whole, favours compounds with a hit. Of some 83,000 tested, about 20% had one in any assay.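 Growth was measured after 48 h exposure to one concentration of compound in 96-well plates. Values under 10 count as active.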 A number with no mark means an inactive call. Active and inactive are the calls of the source.

Common to all, as to test: NCI-60 one-dose screen, 48 h (100 = growth as untreated, 0 = no growth, -100 = all killed)
Experiment [1] relates to RPMI-8226 leukemia. Particulars: 10 µM unless noted.
For experiment [2], the system named is OVCAR-8 ovarian. Particulars: 10 µM unless noted.
Experiment [3] relates to OVCAR-5 ovarian. Particulars: 10 µM unless noted.
For experiment [4], the system named is OVCAR-4 ovarian. The following applies: 10 µM unless noted.
In experiment [5] the test system is SK-OV-3 ovarian. Particulars: 10 µM unless noted.
Experiment [6] has as its system OVCAR-3 ovarian. Particulars: 10 µM unless noted.
Experiment [7] relates to HS 578T breast. Particulars: 10 µM unless noted.
In experiment [8] the test system is NCI/ADR-RES ovarian. Particulars: 10 µM unless noted.
Experiment [9] has as its system T-47D breast. The following applies: 10 µM unless noted.
The test system of experiment [10] is BT-549 breast. The following applies: 10 µM unless noted.
Experiment [11] concerns MDA-MB-435 melanoma. Particulars: 10 µM unless noted.
Experiment [12] deals with SW-620 colon. The following applies: 10 µM unless noted.
Experiment [13] has as its system MCF7 breast. Particulars: 10 µM.
For experiment [14], the system named is HCT-116 colon. Particulars: 10 µM unless noted.
For experiment [15], the system named is HCC-2998 colon. Particulars: 10 µM unless noted.
Experiment [16] concerns KM12 colon. Particulars: 10 µM unless noted.
The subject of experiment [17] is IGROV1 ovarian. Particulars: 10 µM unless noted.

On to `N#C/C(=C\c1c(-c2ccccc2)[nH]c2ccccc12)S(=O)(=O)c1ccccc1`, for which the growth in [1] was -43.1% (active); in experiment [2] it was 43.3%; in experiment [3], 75.1%; in experiment [4], 83%; in [5] it was 30.5%; in experiment [6] it was -27.9% (active). In addition, the growth in experiment [7] was 15.9%; in [8] it was 7.91% (active); in experiment [9] it was 38.9%; in experiment [10], 51.7%; in [11] it was 7.27% (active); in experiment [12] it was 28.6%. The growth in experiment [13] is 14%; in experiment [14], 36.8%; in [15] it was 57%; in experiment [16] it was 25.1%.
Turning to `C1CCN(c2nc(N3CCCCC3)nc(N3CCOCC3)n2)CC1`, the growth was 100% in experiment [1]; 96.4% in experiment [2]; 122% in experiment [3]; 96% in experiment [4]; 99.6% in [5]; 104% in [17]. Also, the growth in experiment [6] was 118%; in experiment [7], 112%; in experiment [9] it was 86.2%; in experiment [10], 109%; in experiment [11] it was 101%; in experiment [12], 103%. In addition, the values for the growth in experiment [14], in experiment [15] and in experiment [16] were 105%, 90.7% and 106%, respectively.
Take `CCN1C(=O)N(CC)C2C1NN=c1s/c(=C3\C(=O)N(C(C)C)c4ccccc43)c(=O)n12` (configuration not stated): the growth in [1] is 7.53% (active); in [2], 12.6%; in experiment [3], 54.2%; in [4], 58.1%; in experiment [5], 29.7%; in experiment [6], 5.56% (active). Moreover, the growth is 36.7% in experiment [7]; 7.06% (active) in experiment [8]; 68.1% in experiment [9]; 6.02% (active) in experiment [10]; -12.1% (active) in [11]; 27.1% in [12]. Further, the growth is 20.5% in [13], 10.1% in experiment [14], 20.3% in experiment [15] and 15.3% in experiment [16].
For `O=C(Cc1ccccc1)NC(c1ccc(Cl)cc1)c1c(O)ccc2ccccc12` (configuration not stated), the growth was -20.8% (active) in experiment [1]; 5.43% (active) in [2]; 45.7% in [3]; 21.7% in experiment [4]; 36.1% in experiment [5]; -22.9% (active) in [6]. The growth in experiment [7] is 54.1%; in [8] it was 9.15% (active); in experiment [9], 10.8%; in experiment [10], 50%; in [11], 6.36% (active); in [12] it was 17.5%. The growth in experiment [13] is 8.18% (active); in experiment [14] it was 2.62% (active); in experiment [15], 24.8%; in experiment [16] it was 15.1%.
As to `COc1cc(C(=O)O/N=C(\N)Cc2cccc3ccccc23)cc(OC)c1OC`, the growth in [1] is -36.4% (active); in [2] it was 1.62% (active); in [3] it was 48%; in [4], 66.8%; in [5], 69.2%; in experiment [6] it was 6.38% (active). For the same molecule, the growth was 26% in experiment [7]; 59.8% in [8]; -73.1% (active) in [9]; 56.4% in experiment [10]; -85.2% (active) in experiment [11]; -76.7% (active) in [12]. For the same molecule, the growth is -85.7% (active) in experiment [13], -71.4% (active) in experiment [14], -82.5% (active) in experiment [15] and -68.4% (active) in [16].
In the case of `O=C(Nc1ccc(Cl)cc1F)c1cc(F)ccc1O`, the growth in experiment [1] was -23% (active); in experiment [2], 9.44% (active); in [3] it was 27.8%; in experiment [4], 11.2%; in experiment [5], -4.5% (active); in experiment [17], 17.5%. Also, the growth in experiment [7] is 1.1% (active); in experiment [8], 7.19% (active); in experiment [9], -8.15% (active); in experiment [11], 0.146% (active); in [12] it was 9.96% (active); in experiment [13] it was 3.15% (active). Further, the growth is 3.99% (active) in experiment [14], 11.7% in [15] and 0.993% (active) in experiment [16].
Take `CCCCC(O)(c1ccc(Cl)cc1)C(CN1CCOCC1)c1ccc(Cl)cc1` (configuration not stated): the growth was 18.5% in experiment [1]; 22.3% in [2]; 83.1% in experiment [3]; 32% in [4]; 81.1% in [5]; 3.29% (active) in [6]. Besides, the growth in experiment [7] is 40%; in experiment [8], 29.9%; in [9], 32%; in experiment [10] it was 59.5%; in experiment [11] it was 26.2%; in experiment [12] it was 47.1%. For the same molecule, the growth was 17.7% in experiment [13], 33.2% in experiment [14], 24.6% in experiment [15] and 32.5% in experiment [16].
Turning to `COc1ccc(-c2nc(-c3ccccn3)c(-c3ccccn3)n2CC(C)C)cc1OC1CCCC1`, the growth is -1.78% (active) in experiment [1]; 15.7% in [2]; 33.8% in [3]; 13.5% in experiment [4]; 8.21% (active) in experiment [5]; 19.6% in experiment [17]. The growth in [7] is 43.3%; in [8], 10.9%; in experiment [9] it was 21.5%; in experiment [10], 38.5%; in experiment [11] it was 26.9%; in [12] it was 21.9%. The growth in [13] was 10.8%; in experiment [14], 14.7%; in experiment [15], 24.4%; in [16] it was 8.2% (active).
As for `C[C@@H](C(=O)NCCCC#Cc1cnc(Nc2ccc(C#N)cc2)nc1NC1CC1)N(C)C(=O)/C=C/CN(C)C`, the growth was 14.9% in experiment [1]; 55.9% in experiment [2]; 66.3% in [3]; 38.7% in experiment [4]; 41.1% in experiment [17]; 29.3% in experiment [6]. Also, the growth was 59% in experiment [7]; 78.2% in [8]; 54.9% in experiment [9]; 32.3% in experiment [10]; 24.5% in [11]; 42.1% in [12]. Also, the growth is 17.3% in [13], 27.7% in experiment [14], 64.5% in experiment [15] and 17.7% in experiment [16].

The values are drawn from PubChem BioAssay (NCI).
